Results filed as inconclusive are left out. Entries that show only a call come without a potency. Calls of active or inactive are those of the source. Calls follow the shape of the dose curve; as a rule, active = well fitted inhibition curve with a large enough effect; inconclusive = small, poorly fitted or top-dose-only effect; inactive = flat fitted curve, though single readings scatter.
The compounds below were run on W2 (assay: qHTS profiling for inhibitors of Plasmodium falciparum proliferation (AID 504749; also: nearly all actives have a fitted effect of over 60% in size)). Conditions: P. falciparum in erythrocytes, SYBR Green DNA, 72 h; series mostly up to 28.7 µM.
In short: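 SYBR Green fluorescence (ex 485 nm, em 535 nm) reports parasite DNA after 72 h compound exposure of infected red cells at 0.3% parasitemia, 2.5% hematocrit; signal normalized to 0.29 uM artemisinin and vehicle wells.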
In the case of `C[C@H](N)Cc1ccccc1`, the Potency is reported as “inactive”. With `C[C@]12C=CC(=O)C=C1CC[C@@H]1C2CC[C@]2(C)OC(=O)CCC12` (stereo partly drawn) the Potency was “inactive”. For `OCC(O)[C@H]1O[C@@H]2O[C@H](C(Cl)(Cl)Cl)O[C@@H]2[C@H]1O` (stereo partly drawn), the Potency was “inactive”. In the case of `CC1(C)S[C@@H]2[C@H](N)C(=O)N2C1C(=O)O` (stereo partly drawn), the Potency is reported as “inactive”. For `C=C1Nc2ccccc2C(=O)N1c1ccccc1C`, the Potency was “inactive”. For `O=[N+]([O-])OC1CO[C@H]2C(O[N+](=O)[O-])COC12` (stereo partly drawn), the Potency was “inactive”. For `CCOC(=O)/C=C(C)/C=C/CC(C)CCCC(C)C` (stereo not drawn), the Potency was “inactive”. In the case of `[S]=[Sb][S][Sb]=[S]`, the Potency is reported as “inactive”. `CN1C2CCC1C(C(=O)O)C(OC(=O)c1ccccc1)C2` (stereo not drawn) was tested, and the Potency was “inactive”. With `C[C@@H]1CC[C@H]2[C@@H](C)C(=O)O[C@@H]3OC4(C)CC[C@@H]1C32OO4` (stereo partly drawn) the Potency was 3 nM (active). `Nc1nc(O)c(-c2ccccc2)o1` was tested, and the Potency was “inactive”. In the case of `C=CC[N+]1(C)CCC23c4c5ccc(O)c4O[C@H]2C(=O)CC[C@@]3(O)C1C5` (stereo partly drawn), the Potency is reported as “inactive”. With `OC[C@@H](O)[C@H]1O[C@@H]2OC(C(Cl)(Cl)Cl)O[C@H]2[C@H]1O` (stereo partly drawn) the Potency was “inactive”. `CCCCCCC(=O)O[C@H]1CC[C@H]2[C@@H]3CCC4CC(=O)C=C(C)[C@]4(C)[C@H]3CC[C@]12C` (stereo partly drawn) was tested, and the Potency was 7570 nM (active). In the case of `CCCN1CCCC2Cc3nc(N)ncc3CC21` (stereo not drawn), the Potency is reported as “inactive”. In the case of `COc1ccc2c3c1O[C@H]1[C@@H](O)C=C[C@H]4C(C2)NCCC341` (stereo partly drawn), the Potency is reported as “inactive”. For `CCCCCC(O)C1C(=O)OC(C)C(O)\C=C/C=C\C=C/C=C\C=C(\C)C(O)C(O)C(O)CC(O)CC(O)CC(O)CC(O)CC1O` (stereo not drawn), the Potency was “inactive”. `CCCCCc1cc(O)c2c(c1)OC(C)(C)C1CC=C(C)CC21` (stereo not drawn) was tested, and the Potency was 1510 nM (active).

— PubChem BioAssay (NCATS)
Potency is read from the fitted curve at half-maximal effect.
